Targets with a hit are over-represented here; the source holds about 7,900 in all. About 0.6% of all pairs of compound and target were hits. A number with no mark means an inactive call.
Tests used:
Test in all cases: log2 fold change, soluble protein after heating vs DMSO (PISA); higher = thermal stabilisation; K562 cells, 10 uM, 30 min; active = over 0.2 and 3.5 SD of the protein, either way, in both replicates (recomputed)
[1] = compound: CC1=C(C=C(C=C1)NC(=O)C2=CC(=CC=C2)C(C)(C)C#N)NC3=CC4=C(C=C3)N=CN(C4=O)C
Summary of the method: (§1)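 Quantification of soluble protein used TMTpro 16plex LC-MS/MS, with channel sums equalised. Samples were the supernatant after 21,000xg for 90 min of pooled aliquots from K562 cells (2×10^6 cells/mL) treated with 10 μM compound for 30 min, heated for 3 min over 48°C-58°C, and extracted in PBS with 0.5% NP-40 at 4°C. Values, from duplicates, describe thermal stability against control samples on a log2 fold-change scale.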

[2] = compound: CC1=C(C=C(C=C1)NC(=O)C2=CC(=CC=C2)N(C)C)NC(=O)C3=CC=C(C=C3)O
Summary of the method: as §1

[3] = compound: CC1=CC=C(C=C1)SC2=C3C=C(SC3=CN=C2)C(=O)N
Summary of the method: as §1

[4] = compound: CC1=NC(=CC=C1)C2=C(N=C(N2)C(C)(C)C)C3=CC4=NC=CN=C4C=C3
Summary of the method: as §1

[5] = compound: CCCCN(Cc1ccc(C(=O)NO)cc1)C(=O)Nc1ccccc1 [Nexturastat A]
Summary of the method: as §1

[6] = compound: CCCS(=O)(=O)Nc1ccc(F)c(C(=O)c2c[nH]c3ncc(-c4ccc(Cl)cc4)cc23)c1F [vemurafenib]
Summary of the method: as §1

[7] = compound: CCCS(=O)(=O)Nc1ccc(F)c(C(=O)c2c[nH]c3ncc(Cl)cc23)c1F
Summary of the method: as §1

[8] = compound: CCCc1cc(C)[nH]c(=O)c1CNC(=O)c1cc(-c2ccnc(N3CCN(C)CC3)c2)cc2c1cnn2C(C)C
Summary of the method: as §1

[9] = compound: CCN(CC)Cc1ccc2cc(COC(=O)Nc3ccc(C(=O)NO)cc3)ccc2c1 [givinostat]
Summary of the method: as §1

[10] = compound: CCN(CCCOc1ccc2c(Nc3cc(CC(=O)Nc4cccc(F)c4)[nH]n3)ncnc2c1)CCOP(=O)(O)O [barasertib]
Summary of the method: as §1

Sequence of UniProt P50851 (P50851 whole entry, looked up): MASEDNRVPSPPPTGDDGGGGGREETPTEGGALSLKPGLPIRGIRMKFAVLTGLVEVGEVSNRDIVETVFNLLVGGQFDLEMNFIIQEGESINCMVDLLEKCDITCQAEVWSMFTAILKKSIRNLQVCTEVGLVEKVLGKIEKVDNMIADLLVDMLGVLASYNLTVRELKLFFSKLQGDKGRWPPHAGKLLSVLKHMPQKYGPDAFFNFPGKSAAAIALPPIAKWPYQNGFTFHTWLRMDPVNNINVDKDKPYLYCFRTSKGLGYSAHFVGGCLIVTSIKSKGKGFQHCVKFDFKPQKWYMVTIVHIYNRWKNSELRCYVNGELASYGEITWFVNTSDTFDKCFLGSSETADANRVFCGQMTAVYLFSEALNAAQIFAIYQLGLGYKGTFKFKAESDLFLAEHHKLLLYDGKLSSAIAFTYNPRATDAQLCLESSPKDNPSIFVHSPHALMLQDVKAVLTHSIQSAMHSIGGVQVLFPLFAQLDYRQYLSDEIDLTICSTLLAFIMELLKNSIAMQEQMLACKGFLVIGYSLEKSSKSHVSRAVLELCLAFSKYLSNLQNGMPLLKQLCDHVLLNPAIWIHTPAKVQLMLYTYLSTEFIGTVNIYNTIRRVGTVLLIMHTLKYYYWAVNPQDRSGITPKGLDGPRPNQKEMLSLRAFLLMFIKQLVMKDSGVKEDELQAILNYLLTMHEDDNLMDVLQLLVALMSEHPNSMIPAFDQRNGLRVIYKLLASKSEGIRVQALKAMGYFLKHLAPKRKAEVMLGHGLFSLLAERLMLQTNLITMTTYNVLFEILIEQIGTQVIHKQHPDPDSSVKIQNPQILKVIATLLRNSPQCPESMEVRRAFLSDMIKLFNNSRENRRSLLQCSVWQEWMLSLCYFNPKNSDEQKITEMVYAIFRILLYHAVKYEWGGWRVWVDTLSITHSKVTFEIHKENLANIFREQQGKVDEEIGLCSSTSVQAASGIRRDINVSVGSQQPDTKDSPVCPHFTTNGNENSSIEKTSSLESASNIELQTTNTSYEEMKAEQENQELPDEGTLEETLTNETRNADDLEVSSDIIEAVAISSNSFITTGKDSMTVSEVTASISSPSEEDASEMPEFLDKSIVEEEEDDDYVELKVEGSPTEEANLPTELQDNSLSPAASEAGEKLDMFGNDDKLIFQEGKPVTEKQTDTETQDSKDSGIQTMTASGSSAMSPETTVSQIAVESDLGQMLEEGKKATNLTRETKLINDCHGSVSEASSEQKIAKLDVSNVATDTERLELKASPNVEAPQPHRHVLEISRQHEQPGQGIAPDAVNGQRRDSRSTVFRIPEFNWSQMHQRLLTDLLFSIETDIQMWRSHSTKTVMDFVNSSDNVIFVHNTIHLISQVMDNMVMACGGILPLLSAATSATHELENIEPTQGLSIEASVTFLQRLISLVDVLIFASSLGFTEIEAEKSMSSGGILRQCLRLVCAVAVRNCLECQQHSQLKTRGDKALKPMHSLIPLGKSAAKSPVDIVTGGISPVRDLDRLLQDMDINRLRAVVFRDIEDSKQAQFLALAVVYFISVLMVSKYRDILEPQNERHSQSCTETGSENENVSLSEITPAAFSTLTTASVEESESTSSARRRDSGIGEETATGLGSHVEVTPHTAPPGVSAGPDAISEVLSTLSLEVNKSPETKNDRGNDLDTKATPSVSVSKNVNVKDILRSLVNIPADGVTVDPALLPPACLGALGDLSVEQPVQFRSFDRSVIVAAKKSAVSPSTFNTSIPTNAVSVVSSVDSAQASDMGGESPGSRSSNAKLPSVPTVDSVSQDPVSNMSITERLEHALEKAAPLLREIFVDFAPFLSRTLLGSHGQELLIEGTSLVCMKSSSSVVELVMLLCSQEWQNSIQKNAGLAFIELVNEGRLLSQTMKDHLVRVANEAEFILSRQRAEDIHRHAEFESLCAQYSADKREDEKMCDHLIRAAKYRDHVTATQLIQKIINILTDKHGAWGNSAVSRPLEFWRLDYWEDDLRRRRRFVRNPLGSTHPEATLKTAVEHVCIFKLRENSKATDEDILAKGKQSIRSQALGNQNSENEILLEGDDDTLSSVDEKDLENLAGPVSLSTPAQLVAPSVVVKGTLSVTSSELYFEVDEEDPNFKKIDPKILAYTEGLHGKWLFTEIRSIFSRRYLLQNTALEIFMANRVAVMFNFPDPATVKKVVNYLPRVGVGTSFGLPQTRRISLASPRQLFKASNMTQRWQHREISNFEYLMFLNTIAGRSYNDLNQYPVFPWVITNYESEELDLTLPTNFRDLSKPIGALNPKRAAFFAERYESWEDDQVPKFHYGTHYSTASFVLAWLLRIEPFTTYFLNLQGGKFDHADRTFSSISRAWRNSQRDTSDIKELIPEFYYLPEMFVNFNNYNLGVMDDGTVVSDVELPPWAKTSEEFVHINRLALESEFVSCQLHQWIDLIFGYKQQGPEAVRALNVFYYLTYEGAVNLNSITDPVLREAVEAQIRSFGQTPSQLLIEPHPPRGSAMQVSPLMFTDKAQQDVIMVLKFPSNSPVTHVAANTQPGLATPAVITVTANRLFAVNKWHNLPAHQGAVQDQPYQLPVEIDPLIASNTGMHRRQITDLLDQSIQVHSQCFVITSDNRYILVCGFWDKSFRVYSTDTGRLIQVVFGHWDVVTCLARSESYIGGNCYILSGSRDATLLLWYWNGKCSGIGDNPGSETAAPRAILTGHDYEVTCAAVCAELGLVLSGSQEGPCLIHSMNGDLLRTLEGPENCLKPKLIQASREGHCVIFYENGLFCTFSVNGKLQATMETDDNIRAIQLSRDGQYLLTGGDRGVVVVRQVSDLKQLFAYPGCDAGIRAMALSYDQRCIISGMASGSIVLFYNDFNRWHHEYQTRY
Sequence of UniProt Q9UBF1 (Q9UBF1 whole entry, looked up): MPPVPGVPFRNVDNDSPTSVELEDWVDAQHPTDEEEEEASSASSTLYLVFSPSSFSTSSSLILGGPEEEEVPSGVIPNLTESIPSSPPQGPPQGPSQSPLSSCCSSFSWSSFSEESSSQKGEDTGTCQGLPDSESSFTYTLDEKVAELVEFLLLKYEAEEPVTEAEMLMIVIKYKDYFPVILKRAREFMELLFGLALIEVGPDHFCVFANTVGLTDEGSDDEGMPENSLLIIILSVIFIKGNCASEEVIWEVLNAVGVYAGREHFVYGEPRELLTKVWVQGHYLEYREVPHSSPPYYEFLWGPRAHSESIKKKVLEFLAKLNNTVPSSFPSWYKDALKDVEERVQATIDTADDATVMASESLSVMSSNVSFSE
Sequence of UniProt O00629 (O00629 whole entry, looked up): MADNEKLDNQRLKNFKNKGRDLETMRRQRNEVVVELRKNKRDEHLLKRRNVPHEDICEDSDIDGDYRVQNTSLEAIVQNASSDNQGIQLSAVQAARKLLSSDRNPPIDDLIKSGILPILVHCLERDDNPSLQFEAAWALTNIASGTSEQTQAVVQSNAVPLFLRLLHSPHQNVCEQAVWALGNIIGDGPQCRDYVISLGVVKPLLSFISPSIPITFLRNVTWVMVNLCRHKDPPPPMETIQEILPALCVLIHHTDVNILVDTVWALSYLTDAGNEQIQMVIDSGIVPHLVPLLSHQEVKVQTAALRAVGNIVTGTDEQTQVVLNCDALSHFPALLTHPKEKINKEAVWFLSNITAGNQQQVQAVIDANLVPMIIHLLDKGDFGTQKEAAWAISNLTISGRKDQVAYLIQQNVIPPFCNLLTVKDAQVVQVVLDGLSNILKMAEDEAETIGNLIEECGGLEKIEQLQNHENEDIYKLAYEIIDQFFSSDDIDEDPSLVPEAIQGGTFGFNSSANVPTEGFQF
Sequence of UniProt Q07666 (Q07666 whole entry, looked up): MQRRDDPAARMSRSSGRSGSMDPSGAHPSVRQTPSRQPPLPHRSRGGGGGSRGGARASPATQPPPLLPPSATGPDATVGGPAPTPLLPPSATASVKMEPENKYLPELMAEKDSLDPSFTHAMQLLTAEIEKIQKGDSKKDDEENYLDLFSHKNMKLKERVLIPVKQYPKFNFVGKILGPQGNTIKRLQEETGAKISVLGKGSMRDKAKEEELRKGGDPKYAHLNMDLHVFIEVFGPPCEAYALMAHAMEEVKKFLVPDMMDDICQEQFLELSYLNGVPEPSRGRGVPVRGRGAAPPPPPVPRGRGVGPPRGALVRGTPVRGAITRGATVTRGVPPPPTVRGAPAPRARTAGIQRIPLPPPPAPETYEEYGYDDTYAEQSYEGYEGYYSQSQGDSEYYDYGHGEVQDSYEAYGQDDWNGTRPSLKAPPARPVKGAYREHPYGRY
Sequence of UniProt A1L0T0 (A1L0T0 whole entry, looked up): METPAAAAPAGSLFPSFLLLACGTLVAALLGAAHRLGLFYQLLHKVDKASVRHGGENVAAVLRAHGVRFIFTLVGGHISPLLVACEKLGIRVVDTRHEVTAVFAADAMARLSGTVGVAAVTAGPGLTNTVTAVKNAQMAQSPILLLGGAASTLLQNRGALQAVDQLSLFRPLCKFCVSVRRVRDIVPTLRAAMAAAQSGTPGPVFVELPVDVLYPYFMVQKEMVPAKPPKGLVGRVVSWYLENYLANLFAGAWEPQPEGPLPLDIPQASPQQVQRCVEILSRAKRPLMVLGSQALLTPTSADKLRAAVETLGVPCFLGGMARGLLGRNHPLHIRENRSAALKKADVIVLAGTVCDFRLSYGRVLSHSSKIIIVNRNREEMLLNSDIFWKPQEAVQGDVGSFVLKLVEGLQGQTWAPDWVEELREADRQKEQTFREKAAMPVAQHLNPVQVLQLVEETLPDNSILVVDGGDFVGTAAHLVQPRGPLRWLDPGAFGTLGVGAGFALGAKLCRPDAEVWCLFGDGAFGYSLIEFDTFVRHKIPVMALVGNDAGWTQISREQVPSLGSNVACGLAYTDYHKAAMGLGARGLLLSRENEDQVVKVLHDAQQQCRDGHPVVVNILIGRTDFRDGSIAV
Sequence of UniProt Q13257 (Q13257 whole entry, looked up): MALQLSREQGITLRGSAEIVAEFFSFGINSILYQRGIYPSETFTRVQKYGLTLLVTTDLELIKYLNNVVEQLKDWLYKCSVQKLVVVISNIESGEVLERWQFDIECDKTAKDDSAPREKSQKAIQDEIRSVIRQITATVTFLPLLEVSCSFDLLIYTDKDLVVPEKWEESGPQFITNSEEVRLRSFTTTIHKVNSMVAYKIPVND

Target	log2 fold change [1]	log2 fold change [2]	log2 fold change [3]	log2 fold change [4]	log2 fold change [5]	log2 fold change [6]	log2 fold change [7]	log2 fold change [8]	log2 fold change [9]	log2 fold change [10]
LUC7L3 (UniProt O95232)	-0.046	0.034	-0.036	0.086	-0.008	0.024	0.013	-0.009	0.003	0.022
KHDRBS1 (UniProt Q07666)	0.086	-0.006	-0.082	0.111	0.077	0.075	-0.068	0.034	0.005	-0.106
ILVBL (UniProt A1L0T0)	-0.021	-0.052	0.005	-0.051	0.007	0.037	0.049	0.004	-0.002	0.021
MAGI1 (UniProt Q96QZ7)	0.041	0.041	-0.027	-0.023	0.074	0.018	-0.009	-0.026	-0.013	-0.008
MAIP1 (UniProt Q8WWC4)	-0.022	-0.005	0.083	0.088	-0.033	0.034	0.057	-0.034	0.001	-0.002
MED1 (UniProt Q15648)	-0.043	0.084	-0.067	-0.06	0.079	-0.028	-0.034	-0.006	0.001	-0.023
KPNA4 (UniProt O00629)	0.016	0.007	0.017	0.045	-0.008	0.031	0.038	0.023	0.006	0.007
MAPKAPK5 (UniProt Q8IW41)	0.004	-0.02	-0.015	0.013	0.003	0.028	0.11	0.038	0.225	-0.03
MICOS13 (UniProt Q5XKP0)	0.041	-0.06	0.056	0.065	-0.065	0.018	0.077	-0.069	0.027	0.034
MCCC2 (UniProt Q9HCC0)	0.048	-0.028	0.026	0.04	-0.04	0.011	0.013	-0.028	-0.049	-0.02
KCTD2 (UniProt Q14681)	-0.421	0.087	-0.343	-0.084	0.072	-0.164	-0.468	-0.163	0.078	0.018
KIF13A isoform 4 (UniProt Q9H1H9)	0.035									
KIF21A isoform 4 (UniProt Q7Z4S6)	0.051	-0.067	-0.003	-0.043	0.106	-0.045	0.014	-0.025	0.069	0.104
MCUR1 (UniProt Q96AQ8)	0	-0.067	-0.01	0.012	-0.06	0.018	-0.041	-0.079	-0.033	-0.008
KIFBP (UniProt Q96EK5)	0.019	0.034	0.052	0.027	-0.107	0.067	0.093	-0.013	-0.004	0.022
MGST1 (UniProt P10620)	0.062	0.044	-0.017	0.017	-0.07	0.067	-0.007	-0.093	-0.027	-0.035

Target	log2 fold change [1]	log2 fold change [2]	log2 fold change [3]	log2 fold change [4]	log2 fold change [5]	log2 fold change [6]	log2 fold change [7]	log2 fold change [8]	log2 fold change [9]	log2 fold change [10]
ME2 (UniProt P23368)	-0.01	-0.057	-0.044	-0.017	0.015	0.011	0.002	0.022	0.027	0.018
IPO7 (UniProt O95373)	0.004	-0.007	0.035	0.035	0.009	0.025	0.081	-0.007	0.009	0.047
MAGEC2 (UniProt Q9UBF1)	0.017	0.045	-0.046	0.057	0	0.035	0.04	0.005	-0.013	-0.005
LDLR (UniProt P01130)	-0.063	0.006	0.006	0.01	0	-0.022	-0.073	-0.018	-0.03	0.019
MIER1 isoform 12 (UniProt Q8N108)	0.003	0.016	0.002	0.012	0.306 (active)	-0.006	0.008	-0.013	0.31 (active)	0.01
METAP1D (UniProt Q6UB28)	-0.022	0.009	0.047	-0.09	-0.087	-0.032	-0.053	0.056	-0.054	-0.074
MAP4 (UniProt E7EVA0)	0	0.008	-0.03	-0.061	0.161	-0.046	-0.002	0.024	0.091	0.061
IMMP1L (UniProt Q96LU5)	0.003	0.067	0.008	-0.029	-0.085	-0.055	-0.031	0.273	-0.048	-0.024
MCL1 (UniProt Q07820)	-0.022	-0.047	0.048	0.048	0.08	-0.057	-0.164	0.084	0.075	-0.027
LRBA (UniProt P50851)	-0.011	0	-0.011	0.001	-0.046	0.01	0.031	-0.025	0.008	0.038
LUZP1 (UniProt Q86V48)	-0.128	0.136	-0.005	-0.182	0.184	0.05	-0.091	-0.029	0.031	-0.062
MIEF1 (UniProt L0R8F8)	-0.007	0.003	0.019	-0.026	0.092	0.079	0.102	-0.001	0.006	0.003
LYN (UniProt P07948)	0.195	-0.053	-0.036	0.037	0.293	-0.016	-0.143	-0.22	0.211	-0.057
MED17 (UniProt Q9NVC6)	0.042	-0.03	-0.186	0.005	0.052	0.071	-0.168	0.025	-0.014	
MAD2L1 (UniProt Q13257)	0.019	-0.035	-0.003	0.031	-0.103	0.028	0.031	-0.129	0.02	0.018
